Assay outcomes: PubChem, Johns Hopkins Ion Channel Center
KCNQ2 enhance – enhances the rat KCNQ2 potassium channel | O88943 | CHO-K1 KCNQ2, FluxOR thallium flux fluorescence; stronger effect = higher value | B-score at 10 µM | actives 0.54% (n = 310,000) | AID 2239;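 active = fluorescence ratio B-score at least 3 SD of library B-scores, with initial fluorescence B-score within 3 of them, cut at about 5.3 in these data; same plate scores as AID 2156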;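 note: B-score of peak minus minimum over baseline fluorescence ratio after K+ and Tl+ stimulus; positive B-score means potentiation of KCNQ2 with more thallium influx and brighter signal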
KCNQ2 inh – KCNQ2 (rat) channel inhibition | O88943 | CHO-K1 KCNQ2, FluxOR thallium flux, 20 min; stronger effect = lower value | B-score at 10 µM | actives 1.1% (n = 310,000);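 active = fluorescence ratio B-score at most minus 3 library SDs, with starting brightness B-score within 2 library SDs, cut at about -5.5 in these data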
Kir21 conf inh – confirmation of mouse Kir2.1 potassium channel inhibitors; AID 2032; shares compounds with KCNQ2 enhance; Kir2.1-expressing cells, FluxOR thallium flux fluorescence; stronger effect = lower value; actives 41% (n = 2,300); Tl flux remaining, % of negative control (stronger effect = lower value), % at 10 µM;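 active = Primary-screen hit whose thallium flux fell at least 3 control SD below untreated wells in both duplicates, with normal baseline fluorescence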;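 note: 0% = blank wells without stimulus and 100% = stimulated no-compound controls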
Target sequence (P35561 whole entry, looked up): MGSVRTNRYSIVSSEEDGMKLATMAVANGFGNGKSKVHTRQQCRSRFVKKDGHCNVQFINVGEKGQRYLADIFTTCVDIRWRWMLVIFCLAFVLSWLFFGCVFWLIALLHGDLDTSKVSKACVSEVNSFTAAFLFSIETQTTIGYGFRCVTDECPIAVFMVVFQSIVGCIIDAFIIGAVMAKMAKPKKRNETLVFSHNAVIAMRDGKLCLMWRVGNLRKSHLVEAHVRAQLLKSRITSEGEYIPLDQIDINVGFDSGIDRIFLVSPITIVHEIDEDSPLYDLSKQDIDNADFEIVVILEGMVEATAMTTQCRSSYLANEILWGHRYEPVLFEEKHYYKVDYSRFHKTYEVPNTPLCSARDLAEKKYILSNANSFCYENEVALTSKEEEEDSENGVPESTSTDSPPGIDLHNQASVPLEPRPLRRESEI
HEK293 Tl flux – parental HEK293 activity in Kir2.1 inhibitor counter-screen; shares compounds with KCNQ2 enhance; parental HEK293 cells, FluxOR thallium flux fluorescence; 0% = unstimulated blank wells; FluxOR signal as % of negative control (100 = no effect), % at 10 µM; actives 19% (n = 2,300); AID 2105;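 active = dye signal at least 3 control SD above or below untreated wells in both duplicates, raw fluorescence within 3, either direction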;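 note: percent is based on the flux ratio of peak minus minimum fluorescence over baseline F0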
CHO-K1 Tl ctr – alters thallium flux in parental CHO-K1 cells, KCNQ2 counter-screen; shares compounds with KCNQ2 enhance; FluxOR thallium flux fluorescence; zero = vehicle mean+3SD, 100% = vehicle-minus-blank window; activity increase over 3SD of controls, % at 10 µM; actives 43% (n = 1,200); AID 2282;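 active = signal rise of at least 3 SD above the untreated control mean, in both duplicate wells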;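 note: counter screen of KCNQ2 potentiator hits so any rise reflects channel-independent effects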
KCNQ1 sel pot – tests whether KCNQ2 potentiators also act on human KCNQ1; activation over 3SD threshold, % at 10 µM; AID 2283; shares compounds with KCNQ2 enhance; CHO KCNQ1 stable, FluxOR thallium flux fluorescence; beyond 3SD, as % of vehicle-control signal; actives 28% (n = 1,200);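 active = fluorescence ratio rise of at least 3 SD of vehicle wells above their mean, in both replicate wells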;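 note: 0% = vehicle mean plus 3 SD and 100% = vehicle minus unstimulated blank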
KCNQ2 pot confirm – rat KCNQ2 channel potentiator confirmation | shares compounds with KCNQ2 enhance | actives 68% (n = 1,200) | potentiation, less the hit threshold, % at 10 µM | CHO-KCNQ2 cells, FluxOR thallium flux fluorescence;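 active = fluorescence ratio rising 3 SD or more over the vehicle control mean in both replicates, plus primary screen hit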;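 note: peak minus minimum thallium fluorescence divided by baseline after K/Tl stimulus; 0% = vehicle mean plus 3 SD and 100% = vehicle minus unstimulated blank difference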
Kir21 spec – selectivity of KCNQ2 potentiators: effect on mouse Kir2.1; shares compounds with KCNQ2 enhance; HEK293 Kir2.1, FluxOR thallium flux fluorescence; activity over 3SD threshold, % at 10 µM; actives 2% (n = 1,200); AID 2345;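 active = fluorescence ratio rise of at least 3 SD above the vehicle-control mean, seen in both replicates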;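 note: 0% = vehicle mean plus 3 SD and 100% = vehicle minus no-stimulus blank window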
KCNQ2 W236L pot – potentiates the retigabine-insensitive rat KCNQ2 W236L mutant channel; shares compounds with KCNQ2 enhance; CHO KCNQ2-W236L, automated patch clamp current; current increase over 3SD of negative controls (%), stronger effect = higher value, % at 25 µM; actives 10% (n = 940);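 active = current increase at least 3 SD of the untreated controls above them in both duplicate recordings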
Numbers without * were called inactive; i = inactive; nt = no result shown. Only some compounds are listed: those with a hit (about 1.6% of all), similar ones and a draw of the others.

SMILES | KCNQ2 enhance | KCNQ2 inh | Kir21 conf inh | HEK293 Tl flux | others
O=C(N/N=C/c1ccc([N+](=O)[O-])o1)c1sc2ccccc2c1Cl | 5.5* | i | i | i | CHO-K1 Tl ctr=7.0*;KCNQ1 sel pot=-24;KCNQ2 pot confirm=-15;Kir21 spec=-35
Cc1ccc(S(=O)(=O)Nc2cc(=O)[nH]c(SCC(=O)Nc3cccc(C)c3)n2)cc1 | 5.3* | i | i | i | CHO-K1 Tl ctr=30*;KCNQ1 sel pot=-5;KCNQ2 pot confirm=18*;Kir21 spec=-33;KCNQ2 W236L pot=i
CC1CCCCN1C(=O)Nc1ccccc1Cl (centres undefined) | nt | i | nt | nt
CN(C)C(CNc1ncnc2sccc12)c1cccs1 (centres undefined) | 0.7 | i | nt | nt
CCOC(=O)C1=C(C)N=c2s/c(=C/c3cccc(OCC(=O)O)c3)c(=O)n2C1c1ccc(F)cc1 (centres undefined) | 0.96 | i | nt | nt
COc1cc(/C=N/NC2=NS(=O)(=O)c3ccccc32)cc(OC)c1OC | 1.1 | i | nt | nt
c1ccc(N(c2ccccc2)c2nc(N3CCCC3)nc(-n3ccnc3)n2)cc1 | nt | i | nt | nt
O=C(Nc1cn(-c2ccccc2)nc1-c1ccc(Cl)cc1)c1ccccc1 | nt | i | nt | nt
O=C1C=CC(=O)N1CCNc1ncc(C(F)(F)F)cc1Cl | nt | i | 74%* | i
O=C1CC(O)(C(F)(F)F)Oc2c1ccc1ccccc21 (centres undefined) | 5.7* | i | i | 248%* | CHO-K1 Tl ctr=-10;KCNQ1 sel pot=7.6*;KCNQ2 pot confirm=44*;Kir21 spec=-34;KCNQ2 W236L pot=i
CCOc1cc(C(=O)NCc2ccc3c(c2)OCO3)cc(OCC)c1OCC | 0.27 | i | nt | nt
CCN(CC)c1ccc(NC(=O)C2CC3CCC2C3)cc1 (centres undefined) | 23* | i | i | i | CHO-K1 Tl ctr=2.7*;KCNQ1 sel pot=-15;KCNQ2 pot confirm=65*;Kir21 spec=-32;KCNQ2 W236L pot=i
O=C(CNS(=O)(=O)c1ccc(Cl)cc1)OCC(=O)N1CCCc2ccccc21 | nt | i | nt | nt
COc1ccc(OC)c(NC(=O)c2[nH]c(C)c(C(C)=O)c2C)c1 | 0.07 | i | nt | nt
O=C(Nc1cc(C(F)(F)F)ccc1N1CCCCC1)c1cccc([N+](=O)[O-])c1 | 2.3 | i | nt | nt
CC(C)(C)NC(=O)COc1ccccc1C#N | nt | i | nt | nt
O=C(O)C1C2CCC(C2)C1C(=O)NCCc1cccc(Cl)c1 (centres undefined) | 0.06 | i | nt | nt
O=S(=O)(Nc1ccc(S(=O)(=O)Nc2ncccn2)cc1)c1ccc(Cl)cc1 | 0.49 | i | nt | nt
CCc1ccc(NC(=O)COc2ccc(F)cc2C(=O)c2cnn(-c3ccccc3)c2)cc1 | nt | i | nt | nt
COc1ccc(CN(C)CC2CCCN(CCc3ccccc3C)C2)cc1O (centres undefined) | 0.83 | i | 40%* | i
Cc1ccc(Nc2cc(C)nc3c(C)cccc23)cc1 | 1.4 | i | 36%* | i
CCc1cc2c(=O)oc(-c3ccc(F)cc3)nc2s1 | 0.07 | i | nt | nt
CN1CCN(Cc2cccc(Oc3ccccc3)c2)CC1 | 0.44 | i | nt | nt
Clc1cccc(CN2CCc3c([nH]c4ccccc34)C2)c1 | nt | i | nt | nt
O=C(Cc1cccc(F)c1)Nc1ccc2c(c1)CCC2 | 5.5* | i | i | i | CHO-K1 Tl ctr=3.6*;KCNQ1 sel pot=-13;KCNQ2 pot confirm=21*;Kir21 spec=-25;KCNQ2 W236L pot=i
Nc1cc(N)cc(C(=O)OCC(=O)Nc2cc(S(=O)(=O)N3CCCCC3)ccc2Cl)c1 | 0.55 | i | nt | nt
CN(c1ccccc1C(=O)N1CCN(c2ccccc2F)CC1)S(=O)(=O)c1ccccc1 | nt | i | nt | nt
Cc1cc(C)c2nc(N(CCCN(C)C)C(=O)c3ccc4c(c3)OCCO4)sc2c1 | -5.8 | -5.8* | 50%* | i
